Source: the supplement of paper PMC10338343
± gives the standard deviation.

The sequences below were run on MILI (PIWIL2) piRISC loaded with L1MC piRNA (26 nt) (assay: pre-steady-state target cleavage rate (min^-1); guide: L1MC piRNA 5'p-UAACUAAAUACUAUGCAAGCUGUAGG; MIWI and MILI are mouse PIWI proteins and EfPiwi is from a freshwater sponge; tags in brackets are library labels; higher = faster piRNA-guided slicing of the target). Conditions: auxiliary factor: 500 nM mouse GTSF1.
Summary of the method: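 In this Cleave-'n-Seq assay, uncleaved targets were sequenced and normalised to depth and to weakly complementary targets. They came from a transcribed, DNA-blocked target RNA library […] mixed with 1 nM active affinity-purified piRISC carrying one synthetic guide, with or without 500 nM GTSF1 partner protein, in HEPES–potassium acetate buffer at 33 °C for 0–8 or 0–960 min. After three trials were pooled and k3 was capped at 0.0001 min^-1, the pre-steady-state cleavage rate was obtained from a burst-and-steady-state fit.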
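Note: 1 nM active piRISC with 0.1 nM target library at 33 °C single turnover.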

Sequence	pre-steady-state target cleavage rate
UCCUGGUACUGCUUGCAUUGUAUUUAGUUA	0.0791 ± 0.015
UCCUGGUACAGGUUGCAAAGUAUUUAGUUA	0.117 ± 0.012
UCCUGGAUGUGCGUUGCAUAGUAUUUAGUUA	0.145 ± 0.016
UCCUCCUACAGUCUUGCAUAGUAUUUAGUUA	0.252 ± 0.018
UCCUGGAACUGCUUGCAUAGUAUUUAGUUA	0.228 ± 0.016
UCCUGGAACAGCUUGCUUAGUAUAUAGUUA	0.241 ± 0.02
UCCUGGAUCAGCUUGCAUAGUAUUUAGUGA	0.237 ± 0.021
UCCUGGAUGUCCGUUGCAUAGUAUUUAGUUA	0.0604 ± 0.018
UCCUGCUAUAGCUUGCAUAGUAUUUAGUUA	0.221 ± 0.017
UCCUGCUACAGCUUGCAUUGUAUUUUGUUA	0.159 ± 0.024
UCCUCCUACAGCUUGCAUAGUAUUUCGUUA	0.243 ± 0.043
UCCUCGUACAGCUUGCAUAGUUUUUAGUUA	0.0651 ± 0.008
UCCUGGAUGUCCCUUGCAUAGUAUUUAGUUA	0.116 ± 0.021
UCCUGGAUGAGCUUGCAUAGUGUUUAGUUA	0.117 ± 0.016
UCCUGGAUCACGAUGCAUAGUAUUUAGUUA	0.134 ± 0.013
UCCUCCUACUCCUUGCAUAGUAUUUAGUUA	0.261 ± 0.021
UCCUGGAUCACUUGCAUAGUAUUUAGUUA	0.214 ± 0.018
UCCUGGAUCUGGUUGCAUAGUAUUUAGUUA	0.158 ± 0.014
UCCUCCUACAGCUUGCAUGGUAUUUAGUUA	0.413 ± 0.019
UCCUCCUACAGCAUGCAUAGUAUAUAGUUA	0.243 ± 0.021

Sequence	pre-steady-state target cleavage rate
UCCUGCUACUGCUAGCAUAGUAUUUAGUUA	0.253 ± 0.017
UCCUGGAUGUCCUUGUAUAGUAUUUAGUUA	0.119 ± 0.018
UCCUGGAUCAGCUACCAUAGUAUUUAGUUA	0.145 ± 0.014
UCCUGGUACAUGCUUGCAUAGUAUUUAGUUA	0.131 ± 0.018
UCCUGGAUCAGCUUGCAUAGUAUUUAGAUA	0.114 ± 0.013
UCCUGCUUCAGCUUGCAUAGUAUUUUGUUA	0.144 ± 0.025
UCCUGGAACAGGAUGCAUAGUAUUUAGUUA	0.285 ± 0.016
UCCUGCAACAGCUUGCUUAGUAUUUAGUUA	0.293 ± 0.016
UCCUCCUACUGCUUGGAUAGUAUUUAGUUA	0.223 ± 0.016
UCCUGGAAGAGCUUGCAAAGUAUUUAGUUA	0.075 ± 0.012
UCCUGGAUGUGCUUUCAUAGUAUUUAGUUA	0.126 ± 0.018
UCCUGCUUCAGCUUGCAUAGUAUUUAGUUA	0.312 ± 0.019
UCCUGGAUCAGCUUGCAUAGUAUUUAGGUUA	0.271 ± 0.027
UCCUGGAUGUGCUUGCAUAGUAAUUAGUUA	0.095 ± 0.013
UCCUGGAUGAGCUUCGCAUAGUAUUUAGUUA	0.258 ± 0.02
UCCUGCUACAGGAAGCAUAGUAUUUAGUUA	0.282 ± 0.014
UCCUGCUACUGCUUGCAUACUAUUUAGUUA	0.0731 ± 0.011
UCCUCGUACAGCUUGCAUAGUAUUUAGUUA	0.32 ± 0.015
UCCUGGAUGUCCUUGCAUAUUAUUUAGUUA	0.038 ± 0.011
UCCUGGAUCAGCUUGCAAAGUAUUAAGUUA	0.119 ± 0.011

Same assay, conditions: auxiliary factor: none (no GTSF1)

Sequence	pre-steady-state target cleavage rate
UCCUGGUACUGCUUGCAUUGUAUUUAGUUA	0.00624 ± 0.0037
UCCUGGUACAGGUUGCAAAGUAUUUAGUUA	0.0143 ± 0.0038
UCCUGGAUGUGCGUUGCAUAGUAUUUAGUUA	0.00925 ± 0.0032
UCCUCCUACAGUCUUGCAUAGUAUUUAGUUA	0.00736 ± 0.0023
UCCUGGAACUGCUUGCAUAGUAUUUAGUUA	0.00612 ± 0.002
UCCUGGAACAGCUUGCUUAGUAUAUAGUUA	0.00532 ± 0.0022
UCCUGGAUCAGCUUGCAUAGUAUUUAGUGA	0.006 ± 0.0028
UCCUGGAUGUCCGUUGCAUAGUAUUUAGUUA	0.008 ± 0.0033
UCCUGCUAUAGCUUGCAUAGUAUUUAGUUA	0.00678 ± 0.0018
UCCUGCUACAGCUUGCAUUGUAUUUUGUUA	0.00301 ± 0.0027
UCCUCCUACAGCUUGCAUAGUAUUUCGUUA	0.0033 ± 0.0031
UCCUCGUACAGCUUGCAUAGUUUUUAGUUA	0.00493 ± 0.0018
UCCUGGAUGUCCCUUGCAUAGUAUUUAGUUA	0.00815 ± 0.0024
UCCUGGAUGAGCUUGCAUAGUGUUUAGUUA	0.00732 ± 0.0031
UCCUGGAUCACGAUGCAUAGUAUUUAGUUA	0.00516 ± 0.0028
UCCUCCUACUCCUUGCAUAGUAUUUAGUUA	0.0087 ± 0.0018
UCCUGGAUCACUUGCAUAGUAUUUAGUUA	0.0066 ± 0.0022
UCCUGGAUCUGGUUGCAUAGUAUUUAGUUA	0.0105 ± 0.0029
UCCUCCUACAGCUUGCAUGGUAUUUAGUUA	0.00982 ± 0.003
UCCUCCUACAGCAUGCAUAGUAUAUAGUUA	0.00579 ± 0.0023

Sequence	pre-steady-state target cleavage rate
UCCUGCUACUGCUAGCAUAGUAUUUAGUUA	0.0054 ± 0.0023
UCCUGGAUGUCCUUGUAUAGUAUUUAGUUA	0.0121 ± 0.0026
UCCUGGAUCAGCUACCAUAGUAUUUAGUUA	0.00343 ± 0.0016
UCCUGGUACAUGCUUGCAUAGUAUUUAGUUA	0.00627 ± 0.0036
UCCUGGAUCAGCUUGCAUAGUAUUUAGAUA	0.00393 ± 0.0016
UCCUGCUUCAGCUUGCAUAGUAUUUUGUUA	0.00322 ± 0.0024
UCCUGGAACAGGAUGCAUAGUAUUUAGUUA	0.0116 ± 0.0027
UCCUGCAACAGCUUGCUUAGUAUUUAGUUA	0.00661 ± 0.0026
UCCUCCUACUGCUUGGAUAGUAUUUAGUUA	0.011 ± 0.0023
UCCUGGAAGAGCUUGCAAAGUAUUUAGUUA	0.00782 ± 0.0029
UCCUGGAUGUGCUUUCAUAGUAUUUAGUUA	0.00919 ± 0.0024
UCCUGCUUCAGCUUGCAUAGUAUUUAGUUA	0.0109 ± 0.0023
UCCUGGAUCAGCUUGCAUAGUAUUUAGGUUA	0.00531 ± 0.0025
UCCUGGAUGUGCUUGCAUAGUAAUUAGUUA	0.00684 ± 0.0024
UCCUGGAUGAGCUUCGCAUAGUAUUUAGUUA	0.00539 ± 0.0022
UCCUGCUACAGGAAGCAUAGUAUUUAGUUA	0.00969 ± 0.0027
UCCUGCUACUGCUUGCAUACUAUUUAGUUA	0.00293 ± 0.0023
UCCUCGUACAGCUUGCAUAGUAUUUAGUUA	0.0108 ± 0.0022
UCCUGGAUGUCCUUGCAUAUUAUUUAGUUA	0.0028 ± 0.0027
UCCUGGAUCAGCUUGCAAAGUAUUAAGUUA	0.00698 ± 0.0025
